In PubChem BioAssay AID1347041 (National Center for Advancing Translational Sciences (NCATS), 2019):
About 740 (0.15%) of roughly 480,000 compounds were called active. No stated cut-off is given here; in the data, active means activity change below about -30%; inconclusive means mostly about -25% to -30%; inactive means weaker than that. The entries come from a sample that favours actives as a whole.
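Further: values are at about 110 or 230 µM; plate controls were DMSO wells for no effect and wells without enzyme for full effect.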

What follows are compounds tested against L-lactate dehydrogenase A chain (Homo sapiens) (UniProt P00338) (assay: qHTS assay for inhibitors of human lactate dehydrogenase). Conditions: purified LDHA, NADH/diaphorase-resazurin fluorescence; hits give low values.
Text: LDH is a key glycolytic enzyme that catalyzes the final step in the glycolytic pathway, reducing pyruvate to lactate and regenerating NAD+ equivalents necessary for continued glycolysis. LDHA has been linked to the carcinogenesis and malignancy in numerous forms of cancers and many other diseases. Consequently, both pharma and academia have invested in significant research efforts to identify small molecule therapeutics. Such attempts have been stalled or abandoned due to limited success in discovering potent and drug-like inhibitors that can be utilized to validate LDHA in vivo as a drug target, a necessary step toward advancing such a molecule towards the clinic Towards this goal we designed and performed a quantitative high-throughput screening (qHTS) campaign to discover novel compounds that are potent inhibitors of LDHA enzyme activity and cancer cell line growth.
The assay was optimized to 1536-well plates. Briefly, 3 µL of human lactate dehydrogenase 5 (#A38558H, Meridian Life Science, Inc., Memphis, TN) in LDH assay buffer (200 mM Tris HCl pH 7.4, 100 microM EDTA and 0.01% Tween-20) was added to a black solid bottom 1536-well assay plate (Greiner Bio-One) using a BioRAPTR FRD dispenser (Beckman Coulter, Brea, CA). A 1536-well pintool dispenser outfitted with 20 nL pins (Wako Automation, San Diego, CA) was used to transfer 23 nL of DMSO-solubilized compound (both library and vehicle controls) to each 1536-well assay plate. Following compound transfer, 1 µL of substrate solution containing NADH and sodium pyruvate (Sigma-Aldrich, St. Louis, MO) in LDH assay buffer was dispensed via BioRAPTR FRD to initiate the reaction. Final concentrations in the 4 microL reaction volume were 2 nM LDHA enzyme, 0.06 mM NADH and 0.2 mM sodium pyruvate. Following a 5 minute incubation period at room temperature, 1 µL of detection reagent (C. kluyveri diaphorase (Sigma-Aldrich) and resazurin sodium salt (Sigma-Aldrich) in LDH assay buffer) was added to a total volume of 5 µL. Final concentrations of detection reagents were 0.133 mg/mL diaphorase and 37 µM resazurin. Plates were immediately transferred to a ViewLux microplate imager (PerkinElmer, Waltham, MA), and any resulting resorufin fluorescence was measured (ex540, em590 nm) at 0 and 20 minutes. Fluorescence was normalized using enzyme-free and DMSO-treated control wells on each plate.
In the case of `CC(NC(=O)c1nccnc1N)c1ccco1` (stereo not given), the activity change is reported as -5.25% (inactive).
With `Cc1ccc(-c2ccccc2N)cc1` the activity change was -2.5% (inactive).
In the case of `O=C(O)Cc1ccc(F)c2ccccc12`, the activity change is reported as 2.09% (inactive).
`CCN(c1ccccc1)c1nnc(NC(=O)Nc2ccccc2OC)s1` was tested, and the activity change was -2.61% (inactive).
With `CC(C)CC(NC(=O)C(c1ccccc1)c1ccccc1)c1ccccc1` (stereo not given) the activity change was -5.71% (inactive).
For `CN1CCN(CCCCOc2ccccc2-c2ccccc2)CC1`, the activity change was -36.2% (active).
In the case of `COc1ccc(-c2csc(-c3cc4c([nH]c3=O)CC(c3ccco3)CC4=O)n2)cc1F` (stereo not given), the activity change is reported as 6.35% (inactive).
For `O=C1CCCC2=C1C(c1ccc(C(=O)O)cc1)c1c([nH]n(-c3ccccc3)c1=O)N2` (stereo not given), the activity change was 14.2% (inactive).
In the case of `COc1ccc(-c2cc(C(=O)O)c3cc(C)ccc3n2)cc1OC`, the activity change is reported as 6.4% (inactive).
`Cn1c(SCC(=O)Nc2cccc(F)c2)nc2c(=O)[nH]cnc21` was tested, and the activity change was 11% (inactive).
For `CC(OC(=O)c1cccc(-n2cnnn2)c1)C(=O)Nc1ccc(N2CCOCC2)cc1` (stereo not given), the activity change was 6.53% (inactive).
For `CN(Cc1ccc(Cl)cc1)C(=O)Cn1nnn(-c2cccs2)c1=O`, the activity change was -0.86% (inactive).
In the case of `Cc1cc(-c2nc3ncccc3o2)ccc1NC(=O)CC12CC3CC(CC(C3)C1)C2`, the activity change is reported as -0.587% (inactive).
For `c1ccc(COc2ccc(CNc3ccccc3)cc2)cc1`, the activity change was -2.65% (inactive).
In the case of `Cc1ccsc1/C=N/n1c(=S)[nH]nc(C)c1=O`, the activity change is reported as -32.7% (active).
In the case of `COc1cccc2cc(C(=O)N3CCN(c4cccc(C(F)(F)F)c4)CC3)c(=O)oc12`, the activity change is reported as 3.43% (inactive).
With `C=CC(=O)OCCOCCOCCOCCOC(=O)C=C` the activity change was -3.09% (inactive).
For `CCOC(=O)c1cc(S(=O)(=O)Nc2cccc(C)c2C)[nH]n1`, the activity change was -1.21% (inactive).
`Cc1cc(CNC(=O)NCc2coc(-c3cccs3)n2)ccc1F` was tested, and the activity change was -5.62% (inactive).
For `COc1cc(CN2C(=O)C(=O)c3cccc(C)c32)ccc1OCCC(C)C`, the activity change was 5.04% (inactive).
For `CCCCOc1ccc(C(=O)NO)cc1`, the activity change was 12.4% (inactive).
With `O=C(c1n[nH]c(=O)c2ccccc12)N1CCN(S(=O)(=O)c2ccccc2F)CC1` the activity change was 12.5% (inactive).
With `Cc1nc2cc(NC(C)C(=O)Nc3ccccc3Cl)ccc2o1` (stereo not given) the activity change was -7.75% (inactive).
`CC(=O)Nc1ccc(S(=O)(=O)NC2(C(F)(F)F)C(=O)Nc3c2c(=O)[nH]c(=O)n3Cc2ccccc2)cc1` (stereo not given) was tested, and the activity change was -3.74% (inactive).
For `O=C(O)c1cc(NC(=O)c2ccc(Cl)s2)cc(C(=O)O)c1`, the activity change was -9.52% (inactive).
For `O=C(O)C(Sc1nc(-c2ccccc2)cc(C(F)(F)F)n1)c1ccccc1` (stereo not given), the activity change was 13.5% (inactive).
With `O=C(CSc1nnnn1C1CCCC1)N1CCCC1c1ccc2c(c1)OCCCO2` (stereo not given) the activity change was -4.78% (inactive).
For `O=C(C(c1ccccc1)N1CCN(S(=O)(=O)c2cccs2)CC1)N1CCCCC1` (stereo not given), the activity change was 1.33% (inactive).
With `CCc1nn2c(=O)cc(CN(CC)Cc3ccc(OCc4ccccc4)cc3)nc2s1` the activity change was -24.3% (inactive).
In the case of `O=C(O)COCCOCC(=O)O`, the activity change is reported as -30% (active).
In the case of `CC(C)Cn1nc(C(=O)NCc2ccccc2F)c2ccccc2c1=O`, the activity change is reported as 8.3% (inactive).
`COc1cccc(/C=N/NC(=O)c2[nH]nc3c2CCc2ccccc2-3)c1O` was tested, and the activity change was -78.6% (active).
In the case of `Cc1nc2nc(CN)nn2c(C)c1CCC(=O)NC1CCCCC1`, the activity change is reported as 10.1% (inactive).
For `Cn1ccnc1Sc1nc2c(c(=O)n(C)c(=O)n2C)n1Cc1ccc(F)cc1`, the activity change was 1.87% (inactive).
For `CCCn1nc(C(=O)Nc2ccc(OC)c(NC(C)=O)c2)c2ccccc2c1=O`, the activity change was -2.1% (inactive).
`O=C(CCc1nc(-c2ccccc2)no1)N1CCc2sccc2C1c1cccs1` (stereo not given) was tested, and the activity change was 9.21% (inactive).
For `COc1cc(Cl)c(C)cc1NC(=O)C(C)N1CCN(CCc2ccccc2)CC1` (stereo not given), the activity change was -11.8% (inactive).
`CCOC(=O)c1c(C)[nH]c(C(=O)COc2cc(Cl)ccc2Cl)c1C` was tested, and the activity change was -3.64% (inactive).
`C=CCOc1ccc(NC(C)=O)cc1` was tested, and the activity change was 8.6% (inactive).
`Cc1c(C(N)=O)[n+](=O)c2ccccc2n1[O-]` was tested, and the activity change was -7.73% (inactive).
`CCN(CC)S(=O)(=O)c1ccc(C)c(NC(=O)COc2ccc(Br)cc2Cl)c1` was tested, and the activity change was -4.43% (inactive).
`O=C(COc1ccccc1F)Nc1ccc(C(=O)OCc2cc(=O)n3nc(C4CC4)sc3n2)cc1` was tested, and the activity change was 0.0167% (inactive).
With `CCCCn1c(=O)[nH]c(=O)c2c1nc(COC(=O)C1(C#N)CCCC1)n2C` the activity change was -5.02% (inactive).
`N#Cc1cc(NCC(=O)N2CCNC2=O)ccc1Cl` was tested, and the activity change was -31.1% (active).
In the case of `CCOC(=O)C(NC(=O)c1ccccc1)C(F)(F)F` (stereo not given), the activity change is reported as -5.84% (inactive).
`O=C(COc1c(I)cc(Cl)c2cccnc12)N1CCCC1` was tested, and the activity change was -11.3% (inactive).
`O=C(Nc1ccc2c(c1)OCCCO2)c1ccccc1OCc1ccc(F)cc1` was tested, and the activity change was 7.94% (inactive).
`O=C(COc1ccccc1C(=O)Nc1ccccc1)NC1CC1` was tested, and the activity change was 2.72% (inactive).
`O=C1CN(CC(=O)Nc2c(Cl)cc(Cl)cc2Cl)CCN1` was tested, and the activity change was -9.74% (inactive).
With `Cc1ccc(-c2nc(CS(=O)CC(=O)Nc3ccc(C)c(C)c3)cs2)cc1` (stereo not given) the activity change was 0.528% (inactive).
With `Cc1ccc(-c2nc(=N)sn2Cc2ccccc2)cc1` the activity change was -80.9% (active).
With `CCc1n[nH]c(=S)n1/N=C/c1c[nH]c2ccc(Br)cc12` the activity change was -11% (inactive).
In the case of `Fc1cccc(Cl)c1CNc1ccc(Cl)cc1`, the activity change is reported as 11.8% (inactive).
For `CC/C(=C(/c1ccccc1)c1ccc(OCC[N+](C)(C)C)cc1)c1ccccc1`, the activity change was -30.9% (active).
For `Cc1cc(C)c(S(=O)(=O)c2ccccc2)c(OC(=O)c2c(F)cccc2Cl)n1`, the activity change was -58% (active).
In the case of `CCN(CC(=O)Nc1cccc(S(=O)(=O)N2CCCCC2)c1)Cc1ccccc1`, the activity change is reported as -5.08% (inactive).
In the case of `Oc1ccc2ccccc2c1C=NCCc1ccccc1`, the activity change is reported as 43.7% (inactive).
With `CCOc1ccccc1N(CC)C(=O)Cc1noc2ccccc12` the activity change was 1.93% (inactive).
`CC(C)CCn1c(=O)[nH]c(=O)c2c3c(cnc21)C(=O)CC(c1ccc(F)cc1)C3` (stereo not given) was tested, and the activity change was 8.23% (inactive).
With `CCOc1ccccc1NC(=O)Cn1c2ncccc2c(=O)n1-c1ccc(C)c(C)c1` the activity change was -10% (inactive).
